This is part of a sample that, as a whole, favours compounds with a hit. Of some 79,000 tested, about 15% had one in any assay. Active and inactive are the calls of the source. Cut-off read from the data, not from the text of the source: active = growth inhibition above about 70%; inactive = the rest.
Assays:
[1] = NCI Yeast Anticancer Drug Screen. Data for the rad50 strain (AID 155);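 note: 0% = growth of vehicle-only cultures of the same strain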; details: S. cerevisiae rad50 strain growth inhibition, stronger effect = higher value
In short: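 Growth of the mutant yeast was measured after compound exposure and referenced to vehicle-treated cultures.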

[2] = NCI Yeast Anticancer Drug Screen. Data for the mec2-1 strain (AID 157); details: S. cerevisiae mec2-1 strain, stronger effect = higher value
In short: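 mec2-1 yeast strain, carrying an alteration in DNA damage repair or cell cycle control, was exposed to compounds; growth inhibition was measured relative to vehicle-treated controls.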

[3] = NCI Yeast Anticancer Drug Screen. Data for the sgs1 mgt1 strain (AID 161);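 note: 0% = growth of cultures given vehicle only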; details: S. cerevisiae sgs1 mgt1 strain, stronger effect = higher value
In short: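 Compounds are added to genetically altered yeast, and growth is compared with cultures given vehicle alone to give percent inhibition.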

[4] = NCI Yeast Anticancer Drug Screen. Data for the cln2 rad14 strain (AID 165);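 note: 0% = growth equal to vehicle treated cultures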; details: S. cerevisiae cln2 rad14 strain, stronger effect = higher value
In short: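 Yeast carrying cln2 and rad14 alterations (cell cycle control and DNA damage repair) were exposed to compounds. Growth inhibition was measured against vehicle-treated controls.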

[5] = NCI Yeast Anticancer Drug Screen. Data for the bub3 strain (AID 167); details: S. cerevisiae bub3 mutant strain, stronger effect = higher value
In short: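 Whole-cell yeast assay. The mutant strain was incubated with compounds, and growth inhibition was determined by comparison with vehicle-treated cells.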

[6] = NCI Yeast Anticancer Drug Screen. Data for the mlh1 rad18 strain (AID 175); details: S. cerevisiae mlh1 rad18 strain growth inhibition, stronger effect = higher value
In short: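 Growth inhibition of the yeast strain was measured after compound exposure and expressed relative to vehicle-treated controls. The strain carries defined defects in DNA damage repair.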

[7] = at 5.0 µM (retest, dose inferred, filed as 0.5)
[8] = at 50.0 µM (retest, dose inferred, filed as 5.0)

Measured: growth inhibition

CCC1CCC(CC)C1O (stereo not given)
inactive: [1]; [7] 1% | [1]; [8] 6% | [1]; at 50.0 µM 34.9% | [2]; [7] 0% | [2]; [8] -3% | [2]; at 50.0 µM 22.9% | [3]; [7] 2% | [3]; [8] 0% | [3]; at 50.0 µM 26.8% | [4]; [7] 1% | [4]; [8] 4% | [4]; at 50.0 µM 29.8% | [5]; [7] 1% | [5]; [8] 2% | [6]; [7] -2% | [6]; [8] 2% | [6]; at 50.0 µM 28.5%
active: [5]; at 50.0 µM 78.7%

COC(=O)c1ccc([N+](=O)[O-])o1
inactive: [1]; [7] 7% | [1]; [8] 42% | [2]; [7] 7% | [2]; [8] 38% | [2]; at 50.0 µM 46.4% | [3]; [7] 4% | [3]; [8] 26% | [4]; [7] -5% | [4]; [8] 5% | [4]; at 50.0 µM 23.2% | [5]; [7] 0% | [5]; at 50.0 µM 62.1% | [6]; [7] 13% | [6]; [8] 56%
active: [1]; at 50.0 µM 70.7% | [3]; at 50.0 µM 76.8% | [5]; [8] 71% | [6]; at 50.0 µM 72.3%

CSc1ccc(/C=C2\CNC/C(=C\c3ccc(SC)cc3)C2=O)cc1
inactive: [1]; [7] 12% | [1]; [8] 18% | [1]; at 50.0 µM 47.4% | [2]; [7] 15% | [2]; [8] 19% | [2]; at 50.0 µM 55.2% | [3]; [7] 26% | [3]; [8] 32% | [3]; at 50.0 µM 69.8% | [4]; [7] 23% | [4]; [8] 29% | [4]; at 50.0 µM 46.9% | [5]; [7] 17% | [5]; [8] 23% | [5]; at 50.0 µM 35% | [6]; [7] 24% | [6]; [8] 33%
active: [6]; at 50.0 µM 71.6%

CCCCNc1cccc2ncccc12
inactive: [1]; [7] 11% | [1]; [8] 53% | [1]; at 50.0 µM 17.1% | [2]; [7] 9% | [2]; [8] 34% | [2]; at 50.0 µM 9.85% | [3]; [7] 14% | [3]; [8] 58% | [3]; at 50.0 µM 21.8% | [4]; [7] 9% | [4]; [8] 28% | [4]; at 50.0 µM -3.9% | [5]; [7] 4% | [5]; [8] 31% | [5]; at 50.0 µM -4.2% | [6]; [7] 21% | [6]; [8] 57% | [6]; at 50.0 µM 50%

O=Cc1c(I)cc(I)c(O)c1I
inactive: [1]; [7] 45% | [2]; [7] 46% | [4]; [7] 42% | [5]; [7] 44% | [5]; [8] 67% | [6]; [7] 56%
active: [1]; [8] 88% | [1]; at 50.0 µM 98.6% | [2]; [8] 99% | [2]; at 50.0 µM 98.7% | [3]; [7] 79% | [3]; [8] 100% | [3]; at 50.0 µM 97.9% | [4]; [8] 97% | [4]; at 50.0 µM 95.1% | [5]; at 50.0 µM 96.8% | [6]; [8] 97% | [6]; at 50.0 µM 97.3%

CC(C)OC(=O)c1ccc(CCC2=CC(=O)C=CC2=O)cc1
active: [1]; [8] 89% | [1]; at 50.0 µM 81.1% | [2]; [8] 99% | [2]; at 50.0 µM 77.2% | [3]; [7] 86% | [3]; [8] 94% | [3]; at 50.0 µM 87.3% | [4]; [7] 76% | [4]; [8] 91% | [5]; [7] 92% | [5]; [8] 95% | [5]; at 50.0 µM 87.4% | [6]; [8] 98% | [6]; at 50.0 µM 79.2%
inactive: [1]; [7] 34% | [2]; [7] 53% | [4]; at 50.0 µM 61.7% | [6]; [7] 66%

CCCC(=O)Nc1cc([N+](=O)[O-])ccc1O
active: [1]; [8] 97% | [1]; at 50.0 µM 99.3% | [2]; [8] 98% | [2]; at 50.0 µM 90% | [3]; [8] 88% | [4]; [8] 84% | [4]; at 50.0 µM 96.7% | [5]; [8] 97% | [5]; at 50.0 µM 95.2% | [6]; [8] 93% | [6]; at 50.0 µM 98%
inactive: [1]; [7] -129% | [2]; [7] -38% | [3]; [7] -51% | [3]; at 50.0 µM 63.2% | [4]; [7] -57% | [5]; [7] -57% | [6]; [7] -127%

CCCCCCCCNc1nc(Cl)nc2c1cnn2C
active: [5]; [8] 80% | [6]; [8] 84%
inactive: [1]; [7] 2% | [1]; [8] 40% | [1]; at 50.0 µM 0.3% | [2]; [7] -1% | [2]; [8] 59% | [2]; at 50.0 µM -17.9% | [3]; [7] 3% | [3]; [8] 68% | [3]; at 50.0 µM 24.2% | [4]; [7] -4% | [4]; [8] 62% | [4]; at 50.0 µM -10.6% | [5]; [7] -5% | [5]; at 50.0 µM 42.4% | [6]; [7] 12% | [6]; at 50.0 µM 45.5%

COc1ccc(/C(Cl)=C(\C=O)c2ccc(Cl)cc2)cc1OC
active: [5]; [8] 70%
inactive: [1]; [7] 6% | [1]; [8] 61% | [1]; at 50.0 µM 4.15% | [2]; [7] -8% | [2]; [8] 35% | [2]; at 50.0 µM 13.4% | [3]; [7] -17% | [3]; [8] 56% | [3]; at 50.0 µM 21.6% | [4]; [7] 7% | [4]; [8] 49% | [4]; at 50.0 µM 0.1% | [5]; [7] 4% | [5]; at 50.0 µM 13.6% | [6]; [7] -5% | [6]; [8] 68% | [6]; at 50.0 µM 24.1%

COC(=O)c1ccc(CSc2ccc(OC)cc2)cc1
active: [1]; [8] 84% | [1]; at 50.0 µM 88.5% | [2]; [8] 75% | [2]; at 50.0 µM 83.2% | [3]; [8] 92% | [3]; at 50.0 µM 88.3% | [4]; [8] 83% | [4]; at 50.0 µM 80.9% | [5]; [8] 80% | [5]; at 50.0 µM 85.2% | [6]; [8] 91% | [6]; at 50.0 µM 85.3%
inactive: [1]; [7] 16% | [2]; [7] -14% | [3]; [7] 8% | [4]; [7] 2% | [5]; [7] 1% | [6]; [7] -21%
